Test results published in PubChem BioAssay AID743315 (Broad Institute, 2014).
Results with a measured potency or affinity are listed apart. Active and inactive are the calls of the source.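 Rule for the calls: active = cell killing, with a fitted active concentration at or below twice the top valid dose tested; inconclusive = flat curve with moderate cell loss, or an unreliable fit; inactive = effect in the rising direction, plus the rest.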

assay: loss of HEK293T viability via ATP – cell-based, plate reader, dry powder, set 10, cytotoxicity control, dose response (AID 743315); details: CellTiter-Glo ATP luminescence, 72 h; series mostly up to 26 µM

Compound	outcome
Cc1ccc(OCCn2cnc3ccccc32)c(C(C)C)c1	inactive
Fc1cccc(OCCn2c(=S)[nH]c3ccccc32)c1	inactive
Cc1cccc(OCCn2c(=S)[nH]c3cc(C(F)(F)F)ccc32)c1	inactive
Fc1ccc2c(c1)[nH]c(=S)n2CCOc1ccccc1	inactive
Cc1ccc(OCCn2cnc3ccccc32)cc1	inactive
Fc1ccccc1OCCn1c(=S)[nH]c2ccccc21	inactive
COc1cccc(OCCn2c(=S)[nH]c3ccccc32)c1	inactive
Cc1ccc(C(C)C)c(OCCn2c(=S)[nH]c3ccccc32)c1	inactive
S=c1[nH]c2cc(Cl)ccc2n1CCOc1ccccc1	inactive
CC(C)c1ccccc1OCCn1c(=S)[nH]c2ccccc21	inactive
Cc1ccccc1OCCn1c(=S)[nH]c2ccccc21	inactive
Cc1ccc(C(C)C)c(OCCn2c(CO)nc3ccccc32)c1	inactive
Cc1ccc(C(C)C)c(OCCn2c(=S)[nH]c3cccc(F)c32)c1	inactive
Cc1ccc(C(C)C)c(OCCn2c(=S)[nH]c3cccc(C)c32)c1	inactive
COc1ccc(OCCn2c(=S)[nH]c3ccccc32)cc1	inactive
Cc1ccc(C(C)C)c(OCCn2c(=S)[nH]c3c(F)cccc32)c1	inactive
CC(C)(C)c1ccc(OCCn2c(=S)[nH]c3ccccc32)cc1	inactive
Cc1ccc(OCCn2c(=S)[nH]c3ccccc32)c(C(C)C)c1	inactive
CCOc1ccc(OCCn2c(=S)[nH]c3ccccc32)cc1	inactive
c1ccc(OCCn2cnc3ccccc32)cc1	inactive
Fc1ccc(OCCn2c(=S)[nH]c3ccccc32)cc1	inactive
